In PubChem BioAssay AID2384 (Southern Research Specialized Biocontainment Screening …, 2010):
The whole screen tested about 2,300 compounds, of which about 1,100 (48%) were called active. So high a share suggests a set chosen from earlier hits. The list shows a part of the results. Entries with a potency or affinity are not part of this list. Values without a mark were called inactive. The rule behind the calls is not given here.

assay: S. typhi counter-screen signal inhibition – fluorescence, 4 h, counter-screen for PhoP regulon inhibitor project, dose response (AID 2384); conditions: S. typhi GFP reporter counter-screen; series mostly up to 150 µM; inhibition: at the top concentration

**Q.** For `C[N+]1(CC2COC3(CCCCC3)O2)CCCCC1` (stereo unspecified), which “inhibition” value is on record?
**A.** Its value is 2.61%.

**Q.** With `COc1ccc(NC(=O)C2CCCN(C(=O)NC3CCCCC3)C2)cc1OC` (stereo unspecified) as the compound, how does the “inhibition” value read?
**A.** Its value is -7.47%.

**Q.** Which “inhibition” value does the source give for `CCn1nnnc1SCC(=O)c1cc(Cl)ccc1OC` here?
**A.** The value was 26.2%.

**Q.** For `O=c1cc(-c2ccccc2)nc2nc(-c3ccco3)[nH]n12`, which “inhibition” value is on record?
**A.** Its value is 35%.

**Q.** For `C#CCOCCOCCOCCNc1nc(N2CCN(C(=O)CCCCCCCCCCNC(=O)[C@H]([C@@H](C)CC)n3cc(CCCCCN)nn3)CC2)nc(N2CCN(C(=O)CCCCCCCCCCNC(=O)[C@@H]([C@H](C)O)n3cc(C)nn3)CC2)n1`, which “inhibition” value is on record?
**A.** The value was 10.8%.

**Q.** For `CS(=O)(=O)N1CC(C(=O)NC2CC2)Oc2ccc(Cl)cc21` (stereo unspecified), which “inhibition” value is on record?
**A.** The value was -21%.

**Q.** Which “inhibition” value does the source give for `CCOC(=O)C1=C(C)NC(SCC(N)=O)=C(C#N)C1c1ccncc1` (stereo unspecified) here?
**A.** The value was 4.95%.

**Q.** Which “inhibition” value does the source give for `Cc1ccc(SCc2[nH]nc3c2C(c2cccnc2)C(C#N)=C(N)O3)cc1` (stereo unspecified) here?
**A.** The value was 1.18%.

**Q.** Which “inhibition” value does the source give for `CN(CC(=O)NCc1ccncc1)S(=O)(=O)c1ccccc1` here?
**A.** Its value is -1.72%.

**Q.** With `c1ccc2c(c1)nc(N1CCOCC1)c1c3ccccc3[nH]c21` as the compound, how does the “inhibition” value read?
**A.** The value was -17.1%.

**Q.** With `COCCNC(=S)N=Nc1c(O)[nH]c2ccc([N+](=O)[O-])cc12` as the compound, how does the “inhibition” value read?
**A.** The value was 1.83%.

**Q.** With `Cc1cc(C)c(CSc2ncnc3nc[nH]c23)c(C)c1` as the compound, how does the “inhibition” value read?
**A.** The value was 4.91%.

**Q.** Which “inhibition” value does the source give for `O=C(c1ccco1)N1CCCN(Cc2nc(-c3ccc4c(c3)OCO4)no2)CC1` here?
**A.** Its value is -15.4%.

**Q.** For `OCn1ncn(-c2ccccc2)c1=S`, which “inhibition” value is on record?
**A.** The value was 7.87%.

**Q.** With `CCN(CC)/C(N)=N/c1nc(C)cc(C)n1` as the compound, how does the “inhibition” value read?
**A.** Its value is 19.2%.

**Q.** With `Cc1cc(C)c2nc(/N=C(\N)NC(=O)c3ccccc3)nc(C)c2c1` as the compound, how does the “inhibition” value read?
**A.** Its value is 2.46%.

**Q.** With `COc1ccc(OC)c(NC(=O)CSc2nnc3ccc(-c4ccncc4)nn23)c1` as the compound, how does the “inhibition” value read?
**A.** The value was 9.2%.

**Q.** Which “inhibition” value does the source give for `O=c1ccn(CCc2c[nH]c3ccccc23)c2c1CCCC2` here?
**A.** The value was -0.3%.

**Q.** For `O=C(NCc1ccccc1)N[C@@H](Cc1c[nH]c2ccccc12)C(=O)O`, which “inhibition” value is on record?
**A.** Its value is 8.61%.

**Q.** Which “inhibition” value does the source give for `CN(C)C(=O)CC12CC3CC(C1)CC(CC(=O)N(C)C)(C3)C2` here?
**A.** Its value is 3.13%.

**Q.** Which “inhibition” value does the source give for `CCOC(=O)C1CCCN(C/C(O)=C(\C#N)c2nc(-c3ccccc3)cs2)C1` (stereo unspecified) here?
**A.** Its value is 8.93%.

**Q.** For `O=C(Cn1[nH]c(=O)c2ccccc2c1=O)Nc1ccc(-c2nnc3n2CCCCC3)cc1`, which “inhibition” value is on record?
**A.** The value was -15.2%.

**Q.** Which “inhibition” value does the source give for `Cc1cc(Cl)ccc1OCC(=O)Nc1nc(-c2cccnc2)cs1` here?
**A.** The value was -11.5%.

**Q.** Which “inhibition” value does the source give for `O=C1C2C3C=CC(CC3)C2C(=O)N1/N=C/c1ccc(O)cc1` (stereo unspecified) here?
**A.** Its value is -17.8%.

**Q.** Which “inhibition” value does the source give for `Cc1cccc(NC(=O)c2sc3nc(-c4ccccc4)cn3c2C)n1` here?
**A.** Its value is -13.9%.

**Q.** Which “inhibition” value does the source give for `O=C(Nc1ccc(N2CCOCC2)c(Cl)c1)c1ccc(-n2cnnc2)cc1` here?
**A.** The value was -13.5%.

**Q.** Which “inhibition” value does the source give for `CCOC(=O)C1=C(C)NC(=O)NC1c1ccc(NC(C)=O)cc1` (stereo unspecified) here?
**A.** The value was -8.05%.

**Q.** Which “inhibition” value does the source give for `CSC1=NC2(C)CCCCC2C12C=CC(=O)C=C2` (stereo unspecified) here?
**A.** The value was -21.2%.

**Q.** Which “inhibition” value does the source give for `Nc1cncc(C(=O)O)c1` here?
**A.** The value was -53%.

**Q.** Which “inhibition” value does the source give for `CC1CCCC(NC(=O)COC(=O)CCSc2ccccc2)C1C` (stereo unspecified) here?
**A.** The value was 11.9%.

**Q.** With `Cc1cccc(NC(=O)CSc2nc3c([nH]c4ccccc43)c(=O)n2C)c1` as the compound, how does the “inhibition” value read?
**A.** The value was -5.51%.

**Q.** For `CC(C)OCCCn1c(=S)[nH]c2cc3c(cc2c1=O)OCO3`, which “inhibition” value is on record?
**A.** Its value is -4.16%.

**Q.** For `CCS(=O)(=O)N1CCC(C(=O)NCc2cc(OC)ccc2OC)CC1`, which “inhibition” value is on record?
**A.** Its value is -21.9%.

**Q.** With `CC(C)c1ccc(N(C(=O)C(F)(F)F)C(C(=O)NC2CCCCC2)c2ccncc2)cc1` (stereo unspecified) as the compound, how does the “inhibition” value read?
**A.** The value was 9.6%.

**Q.** With `COc1ccc(N2CCN(c3cc(C)c4ccc(O)cc4n3)CC2)cc1` as the compound, how does the “inhibition” value read?
**A.** The value was -1.1%.

**Q.** For `COc1ccc(NC(=O)CCNS(=O)(=O)c2cccc3nonc23)cc1`, which “inhibition” value is on record?
**A.** The value was -8.45%.

**Q.** Which “inhibition” value does the source give for `N=c1ccccn1CC(O)COc1ccccc1` (stereo unspecified) here?
**A.** Its value is -25.8%.

**Q.** With `CSc1nc2cc(Oc3cccc(Cl)c3Cl)c(Cl)cc2[nH]1` as the compound, how does the “inhibition” value read?
**A.** Its value is 37.1%.

**Q.** Which “inhibition” value does the source give for `Clc1ccc2nc(N3CCCCC3)[nH]c2c1` here?
**A.** The value was 21.9%.

**Q.** For `CC(=O)c1c(C)[nH]c(C(=O)CSc2nnc(-c3ccc(Cl)cc3)n2CC2CCCO2)c1C` (stereo unspecified), which “inhibition” value is on record?
**A.** Its value is -16.2%.

**Q.** With `O=C(NC(O)C(=O)c1ccccc1)c1ccc(F)cc1` (stereo unspecified) as the compound, how does the “inhibition” value read?
**A.** Its value is -8%.

**Q.** With `CC(C)C(NC(=O)c1ccc(Cl)cc1)C(=O)NCC1CCCO1` (stereo unspecified) as the compound, how does the “inhibition” value read?
**A.** Its value is -23.1%.

**Q.** With `Clc1ccc2c(c1)c1cc(Cl)ccc1n2CN1CCOCC1` as the compound, how does the “inhibition” value read?
**A.** The value was 23.5%.

**Q.** Which “inhibition” value does the source give for `CC(=O)N(CCC1(c2ccc(C)cc2)CCOC(C(C)C)C1)Cc1ccco1` (stereo unspecified) here?
**A.** The value was 16.3%.

**Q.** For `c1cc(N2CCCC2)ccc1C(c1nnnn1C1CCCCC1)N1CCOCC1` (stereo unspecified), which “inhibition” value is on record?
**A.** The value was -9.47%.

**Q.** Which “inhibition” value does the source give for `O=C(NC(=S)Nc1ccc(S(=O)(=O)Nc2nccs2)cc1)c1cccnc1` here?
**A.** The value was -25.2%.

**Q.** Which “inhibition” value does the source give for `COc1nccnc1NS(=O)(=O)c1ccc(NC(=S)NC(=O)c2cccnc2)cc1` here?
**A.** The value was -19.3%.

**Q.** For `C=C(C)COc1ccc2c(C)c(CCC(=O)NC3CC3)c(=O)oc2c1`, which “inhibition” value is on record?
**A.** Its value is 9.62%.

**Q.** Which “inhibition” value does the source give for `O=C(c1ccccc1)N1CCN(c2ccc([N+](=O)[O-])c(NCc3ccco3)c2)CC1` here?
**A.** Its value is 12.7%.

**Q.** For `O=C1C(Cl)=C(NCc2cccnc2)C(=O)c2ccccc21`, which “inhibition” value is on record?
**A.** Its value is -10.2%.

**Q.** With `CCCC(=O)Nc1c2c(nn1-c1ccc(C)cc1C)CSC2` as the compound, how does the “inhibition” value read?
**A.** The value was -2.67%.

**Q.** With `NC(N)=NC(N)=Nc1cccc2ccccc12` as the compound, how does the “inhibition” value read?
**A.** Its value is 17.7%.

**Q.** Which “inhibition” value does the source give for `Cc1c(C(=O)O)oc2c3c(ccc12)OCCO3` here?
**A.** Its value is 37%.

**Q.** For `Cc1ccnc(NS(=O)(=O)c2ccc(N=CC3=C(O)CC(C)(C)CC3=O)cc2)n1`, which “inhibition” value is on record?
**A.** Its value is -5.31%.

**Q.** For `N#Cc1nc(Cc2cccc3ccccc23)oc1NCCCN1CCOCC1`, which “inhibition” value is on record?
**A.** Its value is 33.6%.

**Q.** Which “inhibition” value does the source give for `N#Cc1nc(Cc2ccccc2)oc1NCCN1CCOCC1` here?
**A.** The value was 5.87%.
